# Test results taken from PubChem BioAssay (Tox21).
# Several values for one entry are separate records, joined by “and”; a condition that tells them apart may be missing. Equal values may be shown once. Inconclusive results are not listed. Entries that show only a call come without a potency. Some compounds were tested as several samples or in several runs, with calls that do not always agree. Activity calls are given as the source filed them. Unless noted, the call rests on the fitted dose curve; in most records, active means well fitted curve in the direction sought with a large enough effect in the repeat runs; inconclusive means weak or mixed curves; inactive means no such curve, though single readings can be large; an effect the other way counts as inactive or inconclusive.
# Columns and labels:
# [1] = target: Thyrotropin receptor (Homo sapiens) (UniProt P16473); assay: qHTS assay to identify small molecule agonists of the thyroid stimulating hormone receptor (TSHR) signaling pathway (AID 1224843; calls by dose curve; further: nearly all actives have a fitted effect of over 45% in size)
# Procedure, shortened: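 HEK293/TSHR, 800 cells/well; cpd 30 min RT; add cAMP-d2 + anti-cAMP-cryptate, 1 h RT; fluorescence read on plate reader. 15-pt titration, n=3.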
# [2] = qHTS assay to identify small molecule agonists of the hypoxia (HIF-1) signaling pathway - cell viability counter screen (AID 1224844; calls by dose curve; further: nearly all actives have a fitted effect of over 50% in size)
# Procedure, shortened: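 Viability counter screen: HRE-bla ME-180 cells plated 5 hrs before compound addition, treated 17 hrs at 37C and 5% CO2, then CellTiter-Glo added after the FRET reporter read; luminescence after 30 min.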
# [3] = qHTS assay to identify small molecule agonists of the hypoxia (HIF-1) signaling pathway (AID 1224846; active means well fitted activation curve with a large enough effect in the signal ratio in the repeat runs, not every such curve was filed as active; the % refers to the signal ratio)
# Procedure, shortened: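 Agonist mode reporter screen. ME-180 cells stably expressing bla under HRE control received test compounds in DMSO for 17 hrs (37C, 5% CO2), and beta-lactamase activity was then detected with the CCF4-AM FRET substrate.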
# [4] = qHTS assay to identify small molecule agonists of H2AX - cell viability counter screen (AID 1224847; calls by dose curve; further: nearly all actives have a fitted effect of over 30% in size; further: potency means the concentration at half of the fitted maximal effect)
# Procedure, shortened: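 CHO-K1 cells plated overnight at 37C, then exposed 3 h at 37C to compounds at 15 concentrations (0.76% DMSO final). Viability by CellTiter-Glo luminescence after 30 min at room temperature.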
# [5] = qHTS assay to identify small molecule antagonists of the estrogen related receptor (ERR) signaling pathway from Tox21 library (AID 1224848); further: nearly all actives have a fitted effect of over 50% in size; further: potency means the concentration at half of the fitted maximal effect
# Procedure, shortened: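 Compounds dissolved in DMSO are pin-transferred onto ERR reporter cells (2,000 per well) that have settled for 6 h at 37 C. Plates then incubate 18 h at 37 C before ONE-Glo luciferase reagent and a luminescence read 30 min later.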
# [6] = qHTS assay to identify small molecule agonists of the estrogen related receptor (ERR) signaling pathway from Tox21 library (AID 1224849; calls by dose curve; further: nearly all actives have a fitted effect of over 15% in size); conditions: ERR reporter cell line, ONE-Glo luciferase, 18 h
# Procedure, shortened: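 Quantitative HTS in agonist format: NTP ERR cell line, compounds transferred in DMSO after 6 h plating, 18 h incubation at 37 C, ONE-Glo luminescence endpoint.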
# [7] = qHTS RealTime-Glo MT Cell Viability Assay in HepG2 cells - 24 hour (AID 1224867); further: nearly all actives have a fitted effect of over 50% in size
# Procedure, shortened: (§1)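 Luminescence read-out: viable HepG2 cells reduce a prosubstrate to a NanoLuc substrate, giving a signal proportional to live cell number. Reads taken at 0, 8, 16, 24, 32 and 40 h of compound exposure at 37 C.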
# [8] = qHTS RealTime-Glo MT Cell Viability Assay in HEK293 cells - 32 hour (AID 1224868); further: nearly all actives have a fitted effect of over 50% in size; further: potency means the concentration at half of the fitted maximal effect
# Procedure, shortened: (§2)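 Nonlytic real-time viability readout: viable cells convert prosubstrate to NanoLuc substrate, giving luminescence proportional to live cell number. HEK293, 600 cells/well, compound added after 5 h, continuous culture at 37 C.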
# [9] = A CellTox Green Cytotoxicity Assay to monitor cytotoxicity in HEK293 cells - 0 hour (AID 1224869); further: nearly all actives have a fitted effect of over 50% in size
# Procedure, shortened: (§3)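 Dead-cell fluorescence measured kinetically: asymmetric cyanine dye, HEK293, 600 cells/well, 5 h settle, 23 nL cpd/DMSO, 37 C, reads 0–40 h every 8 h.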
# [10] = A CellTox Green Cytotoxicity Assay to monitor cytotoxicity in HEK293 cells - 40 hour (AID 1224871); further: nearly all actives have a fitted effect of over 45% in size; further: potency means the concentration at half of the fitted maximal effect
# Procedure, shortened: as §3
# [11] = qHTS RealTime-Glo MT Cell Viability Assay in HEK293 cells - 16 hour (AID 1224872); further: nearly all actives have a fitted effect of over 50% in size; further: potency means the concentration at half of the fitted maximal effect
# Procedure, shortened: as §2
# [12] = qHTS RealTime-Glo MT Cell Viability Assay in HepG2 cells - 8 hour (AID 1224873); further: nearly all actives have a fitted effect of over 55% in size
# Procedure, shortened: (§4)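 HepG2 cells (600/well) mixed with RealTime-Glo MT reagent, settled 5 h at 37 C/5% CO2 before compound addition. Nonlytic NanoLuc luminescence from viable-cell prosubstrate reduction read repeatedly during 40 h treatment at 37 C.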
# [13] = qHTS RealTime-Glo MT Cell Viability Assay in HEK293 cells - 40 hour (AID 1224874); conditions: RealTime-Glo luminescence; max response: stronger effect = lower value; further: nearly all actives have a fitted effect of over 50% in size; further: potency means the concentration at half of the fitted maximal effect
# Procedure, shortened: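 600 HEK293 cells per well, dispensed already mixed with RealTime-Glo MT reagents. Compound dosing came 5 h later. The same wells were read for luminescence at 0, 8, 16, 24, 32 and 40 h of exposure at 37 C.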
# [14] = A CellTox Green Cytotoxicity Assay to monitor cytotoxicity in HEK293 cells - 24 hour (AID 1224875); further: nearly all actives have a fitted effect of over 45% in size
# Procedure, shortened: as §3
# [15] = A CellTox Green Cytotoxicity Assay to monitor cytotoxicity in HepG2 cells - 16 hour (AID 1224876); further: nearly all actives have a fitted effect of over 45% in size
# Procedure, shortened: (§5)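 First, HepG2 cells (600/well) mixed with reagent were plated; second, after 5 h at 37 C they received compounds via pintool; third, fluorescence was measured at 0 h through 40 h at 8 h intervals.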
# [16] = qHTS RealTime-Glo MT Cell Viability Assay in HepG2 cells - 32 hour (AID 1224877); further: nearly all actives have a fitted effect of over 55% in size; further: potency means the concentration at half of the fitted maximal effect
# Procedure, shortened: as §1
# [17] = A CellTox Green Cytotoxicity Assay to monitor cytotoxicity in HepG2 cells - 24 hour (AID 1224878); further: nearly all actives have a fitted effect of over 45% in size; further: potency means the concentration at half of the fitted maximal effect
# Procedure, shortened: as §5
# [18] = A CellTox Green Cytotoxicity Assay to monitor cytotoxicity in HepG2 cells - 40 hour (AID 1224879); further: nearly all actives have a fitted effect of over 40% in size; further: potency means the concentration at half of the fitted maximal effect
# Procedure, shortened: as §5
# [19] = qHTS assay to identify small molecule agonists of H2AX (AID 1224845; active means well fitted activation curve with a large enough effect in the signal ratio in the repeat runs, not every such curve was filed as active; the % refers to the signal ratio)
# Procedure, shortened: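 Wild-type CHO-K1 cells, plated overnight, exposed 3hr at 37C to 15 concentrations (0.76% DMSO final). Lysed, then HTRF anti-pH2AX (S139) cryptate and anti-H2AX-d2 antibodies, 24 hr room temperature; 665/620 nm emission read.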
# [20] = qHTS RealTime-Glo MT Cell Viability Assay in HepG2 cells - 40 hour (AID 1224870); further: nearly all actives have a fitted effect of over 50% in size; further: potency means the concentration at half of the fitted maximal effect
# Procedure, shortened: as §4
# Chain of Thyrotropin receptor (Homo sapiens) (P16473 whole entry, looked up): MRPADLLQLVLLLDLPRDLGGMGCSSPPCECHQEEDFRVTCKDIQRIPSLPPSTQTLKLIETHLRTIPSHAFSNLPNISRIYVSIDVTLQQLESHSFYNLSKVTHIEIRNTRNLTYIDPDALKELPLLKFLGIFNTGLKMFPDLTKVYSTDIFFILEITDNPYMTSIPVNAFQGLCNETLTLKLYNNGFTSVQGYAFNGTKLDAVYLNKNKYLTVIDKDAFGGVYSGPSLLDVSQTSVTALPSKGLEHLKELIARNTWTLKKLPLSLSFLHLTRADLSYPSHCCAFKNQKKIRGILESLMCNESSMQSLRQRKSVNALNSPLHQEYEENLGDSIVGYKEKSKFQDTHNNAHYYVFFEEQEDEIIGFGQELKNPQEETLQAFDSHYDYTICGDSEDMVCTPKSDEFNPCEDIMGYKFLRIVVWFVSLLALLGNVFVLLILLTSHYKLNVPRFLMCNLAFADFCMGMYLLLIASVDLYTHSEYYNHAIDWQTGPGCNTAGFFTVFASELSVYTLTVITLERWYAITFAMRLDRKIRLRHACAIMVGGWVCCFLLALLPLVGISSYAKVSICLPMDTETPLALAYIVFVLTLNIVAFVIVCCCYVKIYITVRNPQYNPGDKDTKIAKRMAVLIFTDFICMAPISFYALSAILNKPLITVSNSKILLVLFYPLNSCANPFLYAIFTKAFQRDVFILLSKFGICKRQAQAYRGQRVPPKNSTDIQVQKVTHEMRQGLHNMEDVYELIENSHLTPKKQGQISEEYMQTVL
smiles,measurement,setting,value
CCCCCCCCCCCO,Potency,[1],inactive
same,Potency,[2],inactive
same,Potency,[3],inactive
same,Potency,[4],inactive
same,Potency,[5],inactive
same,"activity change, positive = activation",[6]; at 92.4 µM (top of the series),-4.02% (inactive) and 0.762% (inactive)
same,Potency,[7],inactive
same,Potency,[8],inactive
same,Potency,[9],inactive
same,Potency,[10],inactive
same,Potency,[11],inactive
same,Potency,[12],inactive
same,max response,[13],-2.32% (inactive) and 0.908% (inactive)
same,Potency,[14],inactive
same,Potency,[15],inactive
same,Potency,[16],inactive
same,Potency,[17],inactive
same,Potency,[18],inactive
CCCC(=O)O,Potency,[1],inactive
same,Potency,[2],inactive
same,outcome,[19],inactive
same,Potency,[3],inactive
same,Potency,[4],inactive
same,Potency,[5],inactive
same,Potency,[8],inactive
same,Potency,[9],inactive
same,Potency,[20],inactive
same,Potency,[10],inactive
same,Potency,[11],inactive
same,Potency,[12],inactive
same,max response,[13],23.6% (inactive) and 12.6% (inactive)
same,Potency,[14],inactive
same,Potency,[16],inactive
same,Potency,[17],inactive
same,Potency,[18],inactive
CC(C)=CCC/C(C)=C\CO,Potency,[1],inactive
same,Potency,[2],inactive
same,outcome,[19],inactive
same,Potency,[4],inactive
same,Potency,[7],inactive
same,Potency,[8],inactive
same,Potency,[9],inactive
same,Potency,[20],inactive
same,Potency,[10],inactive
same,Potency,[11],inactive
same,Potency,[12],inactive
same,max response,[13],0.916% (inactive) and 13.7% (inactive)
same,Potency,[14],inactive
same,Potency,[15],inactive
same,Potency,[16],inactive
same,Potency,[17],inactive
same,Potency,[18],inactive
O=S(=O)(O)c1ccc(O)cc1,Potency,[1],inactive
same,Potency,[2],inactive
same,outcome,[19],inactive
same,Potency,[3],inactive
same,Potency,[4],inactive
same,Potency,[7],inactive
same,Potency,[8],inactive
same,Potency,[9],inactive
same,Potency,[20],inactive
same,Potency,[10],inactive
same,Potency,[11],inactive
same,Potency,[12],inactive
same,max response,[13],9.46% (inactive) and 3.12% (inactive)
same,Potency,[14],inactive
same,Potency,[15],inactive
same,Potency,[16],inactive
same,Potency,[17],inactive
same,Potency,[18],inactive
CC(C)OC(=O)C(C)(C)Oc1ccc(C(=O)c2ccc(Cl)cc2)cc1,Potency,[1],inactive
same,Potency,[2],inactive
same,outcome,[19],inactive
same,Potency,[4],50.5 µM (active)
same,Potency,[7],inactive
same,Potency,[8],21.9 µM (active) and 10.7 µM (active)
same,Potency,[9],inactive
same,Potency,[10],inactive
same,Potency,[11],21.9 µM (active) and 16.9 µM (active)
same,Potency,[12],inactive
same,Potency,[13],24.5 µM (active) and 19 µM (active)
same,Potency,[14],inactive
same,Potency,[15],inactive
same,Potency,[16],inactive
same,Potency,[17],inactive
same,Potency,[18],inactive
c1ccc(Nc2ccccc2)cc1,Potency,[1],inactive
same,Potency,[2],inactive
same,outcome,[19],inactive
same,Potency,[3],inactive
same,Potency,[5],27.3 µM (active) and inactive
same,"activity change, positive = activation",[6]; at 92.4 µM (top of the series),-73.5% (inactive) and -5.69% (inactive)
same,Potency,[7],inactive
same,Potency,[8],19.5 µM (active) and inactive
same,Potency,[9],inactive
same,Potency,[20],43.6 µM (active) and inactive
same,Potency,[10],19.5 µM (active) and inactive
same,Potency,[11],17.4 µM (active) and inactive
same,Potency,[12],inactive
same,Potency,[13],19.5 µM (active)
same,max response,[13],12.7% (inactive)
same,Potency,[16],38.9 µM (active) and inactive
same,Potency,[17],43.6 µM (active)
same,Potency,[18],34.7 µM (active)
O=C(c1ccccc1)c1ccccc1O,Potency,[1],inactive
same,Potency,[2],inactive
same,outcome,[19],inactive
same,Potency,[3],inactive
same,Potency,[5],inactive
same,Potency,[7],inactive
same,Potency,[8],inactive
same,Potency,[9],inactive
same,Potency,[20],inactive
same,Potency,[11],inactive
same,Potency,[12],inactive
same,max response,[13],-15.9% (inactive) and -14.9% (inactive)
same,Potency,[14],inactive
same,Potency,[16],inactive
same,Potency,[17],inactive
same,Potency,[18],inactive
C/C=C/C(=O)O,Potency,[1],inactive
same,Potency,[2],inactive
same,outcome,[19],inactive
same,Potency,[3],inactive
same,Potency,[4],inactive
same,Potency,[5],inactive
same,Potency,[8],inactive
same,Potency,[9],inactive
same,Potency,[20],inactive
same,Potency,[10],inactive
same,Potency,[11],inactive
same,Potency,[12],inactive
same,max response,[13],2.91% (inactive) and 4.68% (inactive)
same,Potency,[14],inactive
same,Potency,[15],inactive
same,Potency,[16],inactive
same,Potency,[17],inactive
same,Potency,[18],inactive
Cc1ccc2c(n1)Oc1ccc(C(C)C(=O)OCC(=O)N(C)C)cc1C2 (centres undefined),Potency,[1],inactive
same,Potency,[2],inactive
same,Potency,[3],inactive
same,Potency,[4],inactive
same,Potency,[5],inactive
same,"activity change, positive = activation",[6]; at 42.5 µM (top of the series),24.3% (active) and 6.58% (inactive)
same,Potency,[7],inactive
same,Potency,[8],inactive
same,Potency,[9],inactive
same,Potency,[10],inactive
same,max response,[13],-20.9% (inactive) and -25.9% (inactive)
same,Potency,[14],inactive
same,Potency,[16],inactive
same,Potency,[17],inactive
same,Potency,[18],inactive
Cc1c(OCC(F)(F)F)ccnc1CS(=O)c1nc2ccccc2[nH]1 (centres undefined),Potency,[1],inactive
same,Potency,[2],inactive
same,outcome,[19],inactive
same,Potency,[4],inactive
same,Potency,[5],inactive
same,"activity change, positive = activation",[6]; at 42.5 µM (top of the series),-8.69% (active)
same,"activity change, positive = activation",[6]; at 92.4 µM (top of the series),-7.88% (inactive)
same,Potency,[7],inactive
same,Potency,[8],19.5 µM (active) and 10.7 µM (active)
same,Potency,[9],inactive
same,Potency,[10],inactive
same,Potency,[11],19.5 µM (active) and 23.9 µM (active)
same,Potency,[12],inactive
same,Potency,[13],21.9 µM (active) and 10.7 µM (active)
same,Potency,[14],inactive
same,Potency,[15],inactive
same,Potency,[16],inactive
same,Potency,[17],inactive
same,Potency,[18],inactive
CCC(C)c1ccccc1O (centres undefined),Potency,[1],inactive
same,Potency,[2],inactive
same,outcome,[19],inactive
same,Potency,[3],inactive
same,Potency,[4],inactive
same,Potency,[5],inactive
same,Potency,[8],inactive
same,Potency,[9],inactive
same,Potency,[20],inactive
same,Potency,[10],34.4 µM (active)
same,Potency,[11],inactive
same,Potency,[12],inactive
same,max response,[13],-13% (inactive) and 2.84% (inactive)
same,Potency,[15],inactive
same,Potency,[16],inactive
same,Potency,[17],inactive
same,Potency,[18],48.6 µM (active)
